# The entries come from a sample that favours the strongest signals as a whole.
# Assays:
# Test in all cases: glycan array binding signal (z-score within array); higher = stronger binding
# Settings in all cases: glycan notation: IUPAC condensed, linker removed
# [1] = biological target: Fuc(a1-2)Gal(b1-4)GlcNAc(b1-3)[Fuc(a1-2)Gal(b1-4)GlcNAc(b1-6)]GalNAc
# Outline: (§1)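 Glycan array data were curated from 3228 arrays in the Consortium for Functional Glycomics database and kept only where the protein sequence was available. Glycan names were converted to IUPAC-condensed notation, and columns mapping to the same glycan were averaged. The binding signal is a within-array Z-score, averaged across arrays of the same protein sequence at different concentrations or buffers and across linkers. Negative Z-scores can be read as non-binding.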
# [2] = biological target: Fuc(a1-2)Gal6S(b1-3)GlcNAc
# Outline: as §1
# [3] = biological target: Fuc(a1-2)[GalNAc(a1-3)]Gal(b1-3)GlcNAc(b1-2)Man(a1-3)[Fuc(a1-2)[GalNAc(a1-3)]Gal(b1-3)GlcNAc(b1-2)Man(a1-6)]Man(b1-4)GlcNAc(b1-4)[Fuc(a1-6)]GlcNAc
# Outline: as §1
# [4] = biological target: Fuc(a1-2)[GalNAc(a1-3)]Gal(b1-4)GlcNAc
# Outline: as §1
# [5] = biological target: Fuc(a1-3)GlcNAc
# Outline: as §1
# [6] = biological target: Fuc(a1-3)[Gal(b1-4)]GlcNAc(b1-3)Gal(b1-4)[Fuc(a1-3)]GlcNAc
# Outline: as §1
# [7] = biological target: Fuc(a1-3)[Gal(b1-4)]GlcNAc6S
# Outline: as §1
# [8] = biological target: Gal(a1-3)[Gal(a1-4)]Gal(b1-4)GlcNAc
# Outline: as §1
# [9] = biological target: Gal(b1-3)Gal
# Outline: as §1
# [10] = biological target: Gal(b1-3)GlcNAc
# Outline: as §1
# [11] = biological target: Gal(b1-3)GlcNAc(b1-2)Man(a1-3)[Gal(b1-3)GlcNAc(b1-2)Man(a1-6)]Man(b1-4)GlcNAc(b1-4)[Fuc(a1-6)]GlcNAc
# Outline: as §1
# [12] = biological target: Gal(b1-3)GlcNAc(b1-3)Gal(b1-4)Glc
# Outline: as §1
# [13] = biological target: Gal(b1-3)GlcNAc(b1-6)GalNAc
# Outline: as §1
# [14] = biological target: Gal(b1-3)GlcNAc(b1-6)[Gal(b1-3)]GalNAc
# Outline: as §1
# [15] = biological target: Gal(b1-3)[GlcNAc(b1-6)]GalNAc
# Outline: as §1
# [16] = biological target: Gal(b1-4)GlcNAc(b1-2)Man(a1-3)[Gal(b1-4)GlcNAc(b1-2)Man(a1-6)][GlcNAc(b1-4)]Man(b1-4)GlcNAc(b1-4)[Fuc(a1-6)]GlcNAc
# Outline: as §1
# [17] = biological target: Gal(b1-4)GlcNAc(b1-2)[Gal(b1-4)GlcNAc(b1-4)]Man(a1-3)[Gal(b1-4)GlcNAc(b1-2)Man(a1-6)]Man(b1-4)GlcNAc(b1-4)GlcNAc
# Outline: as §1
# [18] = biological target: Gal(b1-4)GlcNAc(b1-3)Gal(b1-4)GlcNAc(b1-2)Man(a1-3)[Gal(b1-4)GlcNAc(b1-3)Gal(b1-4)GlcNAc(b1-2)Man(a1-6)]Man(b1-4)GlcNAc(b1-4)GlcNAc
# Outline: as §1
# [19] = biological target: Gal(b1-4)GlcNAc(b1-3)Gal(b1-4)GlcNAc(b1-3)Gal(b1-4)GlcNAc(b1-2)Man(a1-3)[Gal(b1-4)GlcNAc(b1-3)Gal(b1-4)GlcNAc(b1-3)Gal(b1-4)GlcNAc(b1-2)Man(a1-6)]Man(b1-4)GlcNAc(b1-4)GlcNAc
# Outline: as §1
# [20] = biological target: Gal(b1-4)GlcNAc(b1-3)Gal(b1-4)GlcNAc(b1-3)Gal(b1-4)GlcNAc(b1-2)[Gal(b1-4)GlcNAc(b1-3)Gal(b1-4)GlcNAc(b1-3)Gal(b1-4)GlcNAc(b1-6)]Man(a1-6)[Gal(b1-4)GlcNAc(b1-3)Gal(b1-4)GlcNAc(b1-3)Gal(b1-4)GlcNAc(b1-2)Man(a1-3)]Man(b1-4)GlcNAc(b1-4)[Fuc(a1-6)]GlcNAc
# Outline: as §1
# [21] = biological target: Gal(b1-4)GlcNAc(b1-3)Gal(b1-4)GlcNAc(b1-3)Gal(b1-4)GlcNAc(b1-3)Gal(b1-4)GlcNAc(b1-2)Man(a1-3)[Gal(b1-4)GlcNAc(b1-3)Gal(b1-4)GlcNAc(b1-3)Gal(b1-4)GlcNAc(b1-3)Gal(b1-4)GlcNAc(b1-2)Man(a1-6)]Man(b1-4)GlcNAc(b1-4)[Fuc(a1-6)]GlcNAc
# Outline: as §1
# [22] = biological target: Gal(b1-4)GlcNAc(b1-3)Gal(b1-4)GlcNAc(b1-3)[Gal(b1-4)GlcNAc(b1-3)Gal(b1-4)GlcNAc(b1-6)]GalNAc
# Outline: as §1
# [23] = biological target: Gal(b1-4)GlcNAc(b1-3)Gal(b1-4)GlcNAc(b1-6)[Gal(b1-3)]GalNAc
# Outline: as §1
# [24] = biological target: Gal(b1-4)GlcNAc(b1-3)[GlcNAc(b1-6)]Gal(b1-4)GlcNAc
# Outline: as §1
# [25] = biological target: Gal3S(b1-4)[Fuc(a1-3)]GlcNAc6S
# Outline: as §1
binder,measurement,setting,value
"MPA (Maclura pomifera), P18674 (protein) GVTFDDGAYTGIREINFEYNSETAIGGLRVTYDLNGMPFVAEDHKSFITGFKPVKISLEFPSEYIVEVSGYVGKVEGYTVIRSLTFKTNKQTYGPYGVTNGTPFSLPIENGLIVGFKGSIGYWLDYFSIYLSL",glycan array binding signal (z-score),[1],-0.236
same,glycan array binding signal (z-score),[2],-0.247
same,glycan array binding signal (z-score),[3],-0.363
same,glycan array binding signal (z-score),[4],-0.227
same,glycan array binding signal (z-score),[5],-0.164
same,glycan array binding signal (z-score),[6],-0.148
same,glycan array binding signal (z-score),[7],0.042
same,glycan array binding signal (z-score),[8],-0.119
same,glycan array binding signal (z-score),[9],-0.079
same,glycan array binding signal (z-score),[10],-0.201
same,glycan array binding signal (z-score),[11],-0.074
same,glycan array binding signal (z-score),[12],-0.157
same,glycan array binding signal (z-score),[13],-0.363
same,glycan array binding signal (z-score),[14],-0.291
same,glycan array binding signal (z-score),[15],-0.112
same,glycan array binding signal (z-score),[16],-0.26
same,glycan array binding signal (z-score),[17],-0.046
same,glycan array binding signal (z-score),[18],3.21
same,glycan array binding signal (z-score),[19],8.11
same,glycan array binding signal (z-score),[20],2.44
same,glycan array binding signal (z-score),[21],4.26
same,glycan array binding signal (z-score),[22],4
same,glycan array binding signal (z-score),[23],2.93
same,glycan array binding signal (z-score),[24],-0.172
same,glycan array binding signal (z-score),[25],-0.226
